± gives the standard deviation of the averaged measurements. The full ranking holds about 25,000 sequences; the median of “ln(normalized median fluorescence intensity)” is about 8.6, and the highest 2% start at about 10. Only a selection was taken, and the highest values are over-represented in it overall.
Each sequence was assayed on PfAP2-EXP AP2 domain (GST-tagged) (assay: gcPBM binding intensity (ln(normalized median fluorescence intensity)); higher = stronger DNA binding).
In short: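 Binding intensity is the highest Masliner-normalised natural-log median intensity over replicate spots in either probe orientation. To obtain it, GST-tagged P. falciparum DNA-binding domains made in E. coli were incubated for 1 h on an Agilent 4 × 180k array of primer-extended double-stranded 36-bp intergenic genomic probes plus negative controls. Detection used Alexa488 anti-GST antibody with scanning at 488 nm.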

Point of comparison: “TAATGAAAAAATAAAAGAATAAATAAATAAATAAAT [TGCATGCA_negctrl_site130]”, “gcPBM binding intensity (ln)” value 8.77 ± 0.3. Against it:
- TTTTCATTCAATTATATTTATATATATATATATATA [GTGCAC_negctrl_site538] — higher, 10.2 ± 0.44
- ATTTGTATATAATATATATAATTTTTTTTTTTTGTT [XGTACX_negctrl_site425] — within error, 8.2 ± 0.31
- ATATATTTTATTCCTATATATATATATATATATATA [GTGCAC_negctrl_site556] — higher, 10.2 ± 0.49
- TTTTATTCCTATTTATTTATATTTTTGTCTTATATC [CACACA_negctrl_site125] — within error, 8.8 ± 0.43
- TTTTATTATTCTTCTCTCTTATATATATATATATAT [CACACA_negctrl_site646] — higher, 10.2 ± 0.26
- ATTTTTTTTATTTTTTCAATATATATATATATATAT [CACACA_negctrl_site1444] — higher, 10.2 ± 0.19
- GTATATATATATATATATATATATTTTTATTTATTT [CACACA_negctrl_site589] — within error, 8.65 ± 0.18
- TTTTTTTATTATTCTTATATAAAAATTTTTTTTAAT [CACACA_negctrl_site159] — within error, 8.27 ± 0.45
- GTATATATTTTTATTTAATAATTTGTTTATTTATTC [CACACA_negctrl_site647] — within error, 8.56 ± 0.22
- TTTTTTTTTTTTTTTTTTTTCATTCAATTATATTTA [CACACA_negctrl_site712] — lower, 8.04 ± 0.33
- ATATATATATATATATATATAATTTTTTTTGTTTTT [TGCATGCA_negctrl_site453] — higher, 10.3 ± 0.3
- ACAAAAAAAAAGGAAACACACAAAAAAAAAAAATAA [CACACA_site3523] — within error, 8.44 ± 0.59
- AGTGTATATAGAAACATACACACATATTAATTTTAC [CACACA_site3127] — within error, 8.3 ± 0.28
- AAAAAAAAAAAAAAAGTGCACTGAAAATATATTGAA [GTGCAC_site9395] — within error, 9.04 ± 0.2
- TTTTTTTTTCTTTCTTTCTTTTGTAAAAACCTCAAA [CACACA_negctrl_site723] — within error, 8.46 ± 0.37
- TGTGCACGTTCTGTGACACACATTTAAATGTGCTTA [CACACA_site176] — within error, 8.62 ± 0.35
- TTTTTTTTTTTTTTTTATTTATATATATATATATAT [CACACA_negctrl_site582] — higher, 9.98 ± 0.23
- TATTAATTAAACCATACACACATAATTTTTTTATAA [CACACA_site843] — within error, 8.21 ± 0.43
- GCATATATTATATATTTATTTATTTTTTTTTTTTAA [GTGCAC_negctrl_site193] — within error, 8.32 ± 0.46
- TATATATATTAATTTATTTATTTGTTTATTTATTTA [CACACA_negctrl_site185] — within error, 8.41 ± 0.18
- GTTATATATATATATATATATATATATATTTTTTTT [GTGCAC_negctrl_site597] — within error, 8.84 ± 0.15
- ATTTTGTTATTATATATATATATATATATATATATA [XGTACX_negctrl_site590] — higher, 10.3 ± 0.57
- TATATATATATATATATATATATTTTTATTATATAT [XGTACX_negctrl_site89] — higher, 10.2 ± 0.52
- TATTTTTATTTTTAAACCATATATATATATATATAT [CACACA_negctrl_site1560] — higher, 10.3 ± 0.23
- TTTTTATTTATATATATATATATATATTATATATAA [CACACA_negctrl_site1654] — within error, 8.34 ± 0.36
- AAAATATATTAAGGCACACACATACAGATATATATA [CACACA_site5951] — within error, 8.9 ± 0.37
- TATAAAATATAATTAGCACACATATATAAAATATAT [CACACA_site9355] — within error, 8.21 ± 0.34
- ATTTTGCCTGACCCATGTACATATTATTTTTTGCAT [XGTACX_site2258] — within error, 9.41 ± 0.4
- AGTATATTAATATAATGTACAAACGTTTATTTTGTA [XGTACX_site5980] — within error, 8.59 ± 0.42
- TATATATATATATATGTACACACATCAATCATATTA [CACACA_site8594] — higher, 10.1 ± 0.36
- AAAATATATACAATATGTACATATATATATATATAT [XGTACX_site1898] — higher, 9.96 ± 0.35
- TTACGATCATCAATATGTACATATATATATATATAT [XGTACX_site4301] — higher, 10.2 ± 0.3
- ATATATATATATATATGTACATATATATACATATAT [XGTACX_site6987] — higher, 10.1 ± 0.43
- ATATATATATATATATGTACATACATACAATCATAT [XGTACX_site6410] — higher, 10.3 ± 0.45
- ATATATATATATATATGTACACACATCAATCATATT [XGTACX_site4005] — higher, 10.2 ± 0.54
- CGAAATCATATGTACACACACATATATATATATATA [CACACA_site2151] — higher, 10.2 ± 0.62
- AAATATATATATATATGTACACACACACATATAAAT [XGTACX_site847] — within error, 8.5 ± 0.3
- TACGAAATCATATGTACACACACATATATATATATA [CACACA_site5216] — higher, 10.1 ± 0.39
- TTAACAAAATATAGCACACATAAATATATATTTATG [CACACA_site351] — within error, 8.66 ± 0.33
- TATACATATTATATATGTACACATATTATATGTATA [XGTACX_site5851] — lower, 8.27 ± 0.15
- ATTATATAGAATTGTACATGCGAATTGTATAACGAT [TGCATGCA_site125] — within error, 9.31 ± 0.57
- ACATATATATAATATATATATCATCATATTTTCTTA [CACACA_negctrl_site853] — within error, 8.27 ± 0.39
- TATTAAAATTAAAAAAAAAAAAAAAAGCAATAAAAA [XGTACX_negctrl_site426] — within error, 8.33 ± 0.71

— the supplement of paper PMC11417369
